Hits are enriched below; roughly 14% of the tested compounds scored in any of these assays.
Sm TGR inh = S. mansoni TGR enzyme inhibition. Q962Y6. Potency, µM (highest dose often 114 µM), for inactives: at the highest dose activity change, negative = inhibition, actives largely listed as inhibitors. purified TGR, DTNB reduction, TNB absorbance 405 nm. actives 3% (n = 360,000); also: potency is read from the fitted curve at half-maximal effect; nearly all actives have a fitted effect of over 60% in size
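Kinetic colorimetric format: TGR-catalysed, NADPH-driven DTNB reduction monitored via TNB absorbance. Enzyme dispensed at 20 nM; compound exposure 15 min at room temperature before reaction start.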
Pf growth 48h = P. falciparum growth inhibition at 48 hours (one generation); P. falciparum luciferase growth in erythrocytes, 48 h; actives 5.9% (n = 310,000); Potency, µM (top dose mostly 28.7 µM), without a hit: at the top dose activity change, negative = inhibition, most hits filed as inhibitors; also: potency is read from the fitted curve at half-maximal effect
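Luciferase-expressing P. falciparum in infected erythrocytes (2% hematocrit, 0.1% parasitemia final) in RPMI 1640/0.5% Albumax were exposed to compound for 48 hours at 37 C, 5% CO2; growth read as luminescence.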
Pf growth 96h = P. falciparum growth inhibition at 96 hour, primary screen for plastid delayed-death inhibitors | P. falciparum luciferase reporter growth, 96 h | Potency, µM (top dose mostly 28.7 µM), without a hit: at the top dose activity change, negative = inhibition, most hits filed as inhibitors | actives 6.9% (n = 320,000) | AID 504834; also: potency is read from the fitted curve at half-maximal effect
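Cell-based qHTS: luciferase-tagged P. falciparum in erythrocytes (2% hematocrit, 0.05% parasitemia final) incubated with compounds for 96 hours, 37 C, 5% CO2; luciferase detection reagent then added and luminescence measured.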
FBPA Giardia inh = Giardia lamblia aldolase inhibition; Potency, µM (highest dose often 59.6 µM), for inactives: at the highest dose activity, negative = inhibition, usual class: inhibitors; purified Giardia FBPA; AID 2451; actives 0.71% (n = 290,000); also: potency is read from the fitted curve at half-maximal effect; nearly all actives have a fitted effect of over 55% in size
Target sequence (A8B2U2 whole entry, looked up): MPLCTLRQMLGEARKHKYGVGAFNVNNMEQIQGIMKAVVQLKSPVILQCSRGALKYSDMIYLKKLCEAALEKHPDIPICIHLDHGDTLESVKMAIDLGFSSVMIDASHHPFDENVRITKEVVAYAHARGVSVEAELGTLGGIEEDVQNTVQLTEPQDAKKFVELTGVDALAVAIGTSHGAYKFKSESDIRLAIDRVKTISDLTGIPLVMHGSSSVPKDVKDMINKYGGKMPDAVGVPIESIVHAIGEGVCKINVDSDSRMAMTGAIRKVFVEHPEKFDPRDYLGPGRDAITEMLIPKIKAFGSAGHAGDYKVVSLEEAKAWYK
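40 nM FBPA preincubated 10 min at RT with compound (up to 57.5 uM final), then substrate plus GAPDH/TPI/NAD/arsenate coupling and diaphorase/resazurin added. Fluorescence read after 20 min at RT, 525/598 nm.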
HCMV inh = blocks human cytomegalovirus replication; HFF cells, HCMV-luciferase reporter, 72 h; hits give low values; activity change, negative = inhibition, % at 57.5 µM; actives 4.5% (n = 410,000); AID 1259415; in the data active = activity change below about -60%; inconclusive = no clear call, values can overlap the other calls; inactive = above about -39%
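After 16 h attachment at 37C, HFF cells received test compound and HCMV-luciferase (1 PFU/cell); reporter luminescence read 72 h later, data normalized against buffer-only and known inhibitor Salinomycin.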
* marks the source's active call; other numbers are inactive results; ? = inconclusive; · = no result shown; [ ] = another dose, or the depositor's remark. Unless noted, calls follow the shape of the dose curve; as a rule, active = well fitted curve in the direction sought with a large enough effect; inconclusive = small, poorly fitted or top-dose-only effect, or another doubt; inactive = no such curve, though single readings can be large; an effect the other way counts as inactive or inconclusive. % is scaled to controls: 0 for no effect and ±100 for the full control effect.

SMILES | Sm TGR inh | Pf growth 48h | Pf growth 96h | FBPA Giardia inh | HCMV inh
Cc1ccc(S(=O)(=O)N2CCCCC2)cc1 | -17% | · | 18% | -9% | -27
COc1ccc(N(C)S(=O)(=O)c2cccc(C(=O)OC(C)C(=O)NC3CCCCC3C)c2)cc1 (centres undefined) | -4% | 12µM* | 21% | · | -15
OCC1(Cc2ccc(Cl)cc2)CCN(Cc2ccccc2F)CC1 | 2% | 13µM* | ? | 2% | 11
Cc1ccc(S(=O)(=O)n2cnc3cc([N+](=O)[O-])ccc32)c(C)c1C | -19% | 34% | 78% | 4% | -21
COc1cccc(C2=CC(=O)C[C@H](c3ccc(Cl)cc3)C2)c1 | -2% | 2.9µM* | ? | · | -31
CC1C(=O)N(Cc2cn(CCC3OCCO3)nn2)CCS(=O)(=O)N1Cc1ccc(-c2ccc(Cl)cc2)cc1 (centres undefined) | · | · | · | · | -30
O=S(=O)(Cc1ccccc1)Nc1ccc(S(=O)(=O)N2CCCC2)cc1 | -1% | 2.3µM* | 5% | 1% | -18
O=C(NCc1ccco1)c1nn2c(C(F)(F)F)cc(-c3cccs3)nc2c1Br | 32µM* | ? | · | -11% | -14
N[C@@](C(=O)O)(c1ccc(P(=O)(O)O)cc1)C1CC1 | · | · | · | -26% | ·
COc1ccc(N(CC(=O)N/N=C/c2ccc(F)cc2)S(=O)(=O)c2ccccc2)cc1 | -4% | ? | 42% | -2% | -69*
CN(C)CCCN(C(=O)c1ccc(S(=O)(=O)N2CCc3ccccc32)cc1)c1nc2ccc(F)cc2s1 | 9% | ? | ? | · | 8
O=C(O)c1ccc(C2SCC(=O)N2Cc2ccccc2)cc1 (centres undefined) | 2% | -4% | 1.7µM* | 9% | -1
CCN1CCN(C(=O)C2CCCN(S(=O)(=O)c3cc(Cl)ccc3Cl)C2)CC1 (centres undefined) | 2% | ? | -26% | · | ?
O=S(=O)(c1ccc(-n2cnnn2)cc1)N1CCN(c2cccc(Cl)c2)CC1 | -1% | · | · | · | 10
O=C(c1cnccn1)N1CCC2(CC1)CCN(c1cccc(-c3ccccc3)c1)CC2 | · | · | · | -5% | ·
Cc1noc(NS(=O)(=O)c2ccc(NC(=O)C(C)C)cc2)c1C | 25µM* | 11% | -25% | 9% | 4
O=C(c1ccc2c(c1)OCO2)N1CCN(c2ccc(C(F)(F)F)cn2)CC1 | -3% | 1% | 43% | 6% | ?
COc1ccc(N(CC(=O)N2CCN(c3ccc(Cl)cc3)CC2)S(=O)(=O)c2c(C)noc2C)cc1 | 1% | ? | ? | -19% | -21
CC1(C)CCC(=O)N2CC[C@H]3C[C@H](OC(=O)Nc4ccc(Br)cc4)C[C@@H]1[C@H]32 | -10% | 1% | 0% | 1% | -101*
Cc1ccc(NC(=O)c2ccc(Cl)c(S(=O)(=O)N3CCCCC3)c2)nc1 | -19% | 9.3µM* | 10µM* | · | ?
CCOC(=O)COc1ccc([N+](=O)[O-])cc1-c1ccnc2cc(-c3ccc(C)cc3)nn12 | 3% | · | · | · | 19
CCOc1ccc(N2CC(C(=O)Nc3nnc(C4CCCCC4)s3)CC2=O)cc1 (centres undefined) | -3% | 11% | ? | 9% | -3
O=[N+]([O-])c1cnc(N2CCCCC2)c([N+](=O)[O-])c1 | -17% | -1% | -19% | 5% | -10
CC(C)(C)c1ccc2c(c1)OC(C(=O)N/N=C/c1ccc([N+](=O)[O-])o1)CO2 (centres undefined) | ? | ? | 2.9µM* | -22% | -6
CCOc1ccccc1CNC(=O)C1CCCN(c2nnc(C)c3c(C)n(-c4ccccc4)nc23)C1 (centres undefined) | -1% | 13µM* | 38% | 3% | -107*
SMILES | Sm TGR inh | Pf growth 48h | Pf growth 96h | FBPA Giardia inh | HCMV inh
Cc1ccccc1C(=O)N1CCN(S(=O)(=O)c2ccccc2)CC1 | -7% | -1% | 13µM* | ? | 36
Cc1cc(C)c2[nH]c(O)c(N=NC(=S)NCC3CCCO3)c2c1 (centres undefined) | 2% | ? | ? | -6% | -18
CCCCOc1ccc(C(=O)NCCc2csc(-c3cccc(F)c3)n2)cc1 | -1% | · | · | · | -21
CCOC(=O)[C@H]1[C@H]2COc3cc(OC)ccc3[C@@H]2N2C(=O)CN(CCc3c[nH]c4ccccc34)C(=O)[C@@]12C | -22% | 7.4µM* | ? | · | 27
CCC(=O)NC(c1ccco1)c1cc(Cl)c2ccccc2c1O (centres undefined) | ? | 3% | ? | · | ?
COC(=O)/C=c1/s/c(=C(\C#N)C(=O)NCc2ccco2)n(-c2ccccc2)c1=O | 18% | -11% | 6.6µM* | 0% | -9
Cc1cc2c(=Cc3ccc(N(C)C)cc3)c3ccccc3n2[n+]1C | · | · | · | · | -97*
CCOCc1nnc(NC(=O)C2CC(=O)N(CCc3ccc(F)cc3)C2)s1 (centres undefined) | 0% | 12% | -7% | 0% | 16
CN(C)CCNc1nc2sc3c(c2c(=O)n1-c1ccccc1)CCCCC3 | 0% | -18% | -27% | 4% | 1
CCC(C)(C)C1CCc2[nH]nc(C(=O)NCCCNC(=O)OC(C)(C)C)c2C1 (centres undefined) | -2% | 9.3µM* | -10% | · | -11
COc1ccc(C(=O)N/C(=C/c2cccs2)C(=O)N2CCN(C)CC2)cc1 | · | · | · | · | -35
CC1CCCCC1NC(=O)COC(=O)c1ccc2c(c1Cl)C(=O)c1ccccc1C2=O (centres undefined) | -16% | -4% | 13% | -4% | -74*
O=C(/C=C/c1ccco1)Nc1nc(-c2ccc(F)c(F)c2)cs1 | 40µM* | ? | 1% | 5% | ·
COC(=O)c1ccc(CSc2nc3c(c(=O)n2-c2ccccc2)SCC3)o1 | -13% | 10µM* | ? | -6% | -22
COC(=O)c1ccc(C(NC(=O)OCc2ccccc2)/C(=C/[C@@H](C)C(=O)NCc2nc3ccccc3n2C)c2cccnc2)cc1 (some centres undefined) | · | · | · | 1% | ·
C=CCn1c(-c2ccccc2OC)n[nH]c1=S | ? | 9% | 0% | -24% | 128
CCCNC(=S)N1CCC(C(=O)c2ccc(F)cc2)CC1 | 8% | -12% | 31% | 2% | -31
c1ccc(NC2C(c3ccccc3)=Nc3ccccc3-n3nnnc32)cc1 (centres undefined) | · | · | · | · | 3
Oc1ccc(Cl)cc1CNCc1ccc(Cl)nc1 | -8% | ? | ? | · | -30
Cc1ccc(OCCSCc2nnc(NC(=O)Nc3cccc(Cl)c3)s2)cc1 | -7% | 12µM* | ? | -2% | ?
CN(C)CCCN(C(=O)c1ccc(S(=O)(=O)N2CCc3ccccc32)cc1)c1nc2ccc(Cl)cc2s1 | -11% | 10µM* | 5.2µM* | · | -18
CC(=O)NCCn1c(SCC(=O)NC2CCCCC2)nc2ccccc2c1=O | 2% | -11% | ? | 2% | -17
C/C=C(\C)C(=O)NCCN1C2=NC[C@@H](C)N2C[C@@H]1Cc1ccc(OC)cc1 | -1% | 47% | 69% | 5% | -20
CC(C)Cc1nnc(NC(=O)CN2C(=O)NC3(CC(C)CC(C)(C)C3)C2=O)s1 (centres undefined) | 1% | ? | 17µM* | · | 0
CCCCNC(=O)c1nc2ccccc2nc1-c1ccc(F)cc1 | · | · | · | · | -2
Oc1ccc(/C=N/NC(=S)Nc2cccnc2)cc1O | -17% | 37% | 9% | ? | 82

Compound activity: PubChem, National Center for Advancing Translational Sciences (NCATS)
